Among all 220,000 compounds or so, about 16,000 (7.3%) were called active. Not shown: some 25% with an inconclusive outcome. Only a selection was taken, and actives are over-represented in it overall. Unmarked numbers belong to inactive results. Calls follow the shape of the dose curve; as a rule, active = well fitted inhibition curve with a large enough effect (not every such curve was filed as active); inconclusive = small, poorly fitted or top-dose-only effect, or another doubt; inactive = no such curve, though single readings can be large or run the other way.
Potency is read from the fitted curve at half-maximal effect.

The target in this assay is Aldehyde dehydrogenase 1A1 (Homo sapiens) (UniProt P00352). Description: qHTS Assay for Inhibitors of Aldehyde Dehydrogenase 1 (ALDH1A1).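 As to activity, negative = inhibition: plate controls were no enzyme wells and a reference inhibitor.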 As to conditions: Purified ALDH1A1, NADH fluorescence, propionaldehyde substrate; series mostly up to 75.3 µM; activity, negative = inhibition: at the top concentration. (In general: qHTS replaces the single test concentration by a dilution series.)
Sequence of Aldehyde dehydrogenase 1A1 (Homo sapiens) (P00352 whole entry, looked up): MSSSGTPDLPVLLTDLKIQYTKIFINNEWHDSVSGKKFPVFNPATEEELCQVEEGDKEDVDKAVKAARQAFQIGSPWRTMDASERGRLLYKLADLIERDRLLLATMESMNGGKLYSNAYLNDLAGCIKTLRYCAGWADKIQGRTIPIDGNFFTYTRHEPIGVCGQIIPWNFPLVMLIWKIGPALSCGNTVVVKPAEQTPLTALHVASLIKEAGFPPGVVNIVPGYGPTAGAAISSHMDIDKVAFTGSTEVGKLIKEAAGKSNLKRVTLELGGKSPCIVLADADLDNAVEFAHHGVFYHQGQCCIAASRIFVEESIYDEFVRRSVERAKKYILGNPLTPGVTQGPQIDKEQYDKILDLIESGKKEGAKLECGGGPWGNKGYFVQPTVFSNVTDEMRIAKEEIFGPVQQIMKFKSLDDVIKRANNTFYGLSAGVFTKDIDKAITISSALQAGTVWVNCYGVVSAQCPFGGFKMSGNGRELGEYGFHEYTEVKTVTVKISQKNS
In the case of `O=C(O)CSc1nnc(-c2ccc3c(c2)OCO3)n1-c1ccccc1`, the “activity, negative = inhibition” value was 6.9%.

Regarding `CCCCn1c(O)c(N=NC(=O)Cn2c(C(F)(F)F)nc3ccccc32)c2ccccc21`, the Potency was 4.47 µM (active).

As for `NC(=O)c1ccc(CN2CCC(Cc3ccccc3)CC2)cc1`, the “activity, negative = inhibition” value is 6.52%.

As to `Cc1ccc(N(CCC(=O)O)S(=O)(=O)c2cccc(C(F)(F)F)c2)cc1`, the “activity, negative = inhibition” value was 4.5%.

Take `CCOC(=O)c1c(NC(=S)NC(=O)/C=C/c2cccs2)sc(C)c1C`: the “activity, negative = inhibition” value is 3.03%.

Regarding `COc1ccc(-c2[nH]ncc2CN(C)Cc2c(C)n[nH]c2C)c(OC)c1`, the “activity, negative = inhibition” value was 3.76%.

With `CCc1nnc(NC(=O)CSc2nc(SC)ns2)s1`, the “activity, negative = inhibition” value is 3.53%.

For the compound `O=C(COc1ccc(Cl)cc1[N+](=O)[O-])N1CCCCC1`, the “activity, negative = inhibition” value is -2.25%.

In the case of `CC(=O)Nc1ccccc1OC(C)C(=O)N1CCC(C)CC1` (configuration not stated), the “activity, negative = inhibition” value was 5.08%.

`Cc1ccc(-c2c(C)n([O-])c3c([n+]2=O)CCC3)cc1`: the “activity, negative = inhibition” value is 5.63%.

`Cc1cc(C)nc(N(C#N)CC(=O)Nc2ccccc2)n1`: the Potency was 15.8 µM (active).

In the case of `COC(=O)c1c(C(=O)OC)c(-c2cccc(C)c2)n2c1CS(=O)C2` (configuration not stated), the “activity, negative = inhibition” value is -6.5%.

Regarding `CCCCNC(=O)N1CCN(S(C)(=O)=O)CC1`, the “activity, negative = inhibition” value was -0.297%.

For the compound `COc1cccc(NC(=O)Cc2ccc(C)cc2)c1`, the “activity, negative = inhibition” value is 0.617%.

Take `CCn1cnc2scc(-c3ccc(C)c(C)c3)c2c1=O`: the “activity, negative = inhibition” value is -6.88%.

Consider `CN(C)N(C)C(=O)C(O)(c1ccccc1)c1ccccc1`, for which the “activity, negative = inhibition” value was 8.36%.

As for `COc1cccc(/C=C2\SC(=N)N(c3ccc(F)cc3)C2=O)c1`, the “activity, negative = inhibition” value is 4.62%.

Consider `CCO[C@@H]1OC(C(=O)NCc2nc3ccccc3[nH]2)=C[C@H](C2CCCCC2)[C@H]1CCCO`, for which the “activity, negative = inhibition” value is -1.33%.

Turning to `COc1ccc(CN2C(=O)CC(Cc3ccc(C)cc3)C2=O)cc1OC` (configuration not stated), the “activity, negative = inhibition” value is -6.24%.

For the compound `N#CCCN1CCN(S(=O)(=O)c2ccc(S(=O)(=O)NC3CC3)cc2)CC1`, the “activity, negative = inhibition” value was 6.11%.

For the compound `O=C(CCN1C(=O)c2ccccc2C1=O)NCCCn1ccnc1`, the “activity, negative = inhibition” value is -1.64%.

For `COc1ccc(-n2nnnc2SCC(=O)Nc2ccccc2)cc1`, the “activity, negative = inhibition” value was 3.98%.

In the case of `COC(=O)C1=C(C)N(C)C(=S)NC1c1cc(OC)ccc1OC` (configuration not stated), the “activity, negative = inhibition” value was 5.5%.

As to `CCOC(=O)c1c(NC(=O)C2CC=CCC2C(=O)O)sc(C)c1CC` (configuration not stated), the “activity, negative = inhibition” value is -0.959%.

Consider `COc1ccc(CN(C)Cc2nc3cc(OC)c(OC)cc3c(=O)[nH]2)c(OC)c1`, for which the “activity, negative = inhibition” value was 6.82%.

On to `N#Cc1ccccc1-n1c(N)c(C(=O)N2CCCC2)sc1=S`, for which the Potency was 11.2 µM (active).

On to `CCN(CC)Cc1nc2sc(C)c(C)c2c(=O)[nH]1`, for which the “activity, negative = inhibition” value is -1.29%.

On to `COc1ccc(S(=O)(=O)N2CCCCC2)cc1Br`, for which the “activity, negative = inhibition” value is 3.2%.

For `COc1ccccc1NC(=O)c1c(Br)cnn1C`, the “activity, negative = inhibition” value was 3.41%.

As for `CCc1ccc(NC(=O)N2CCN(c3ccccc3)CC2)cc1`, the “activity, negative = inhibition” value was 2.14%.

For the compound `COc1ccccc1CNC(=O)C1Cc2ccccc2C(=O)O1` (configuration not stated), the “activity, negative = inhibition” value was -2.15%.

In the case of `O=C(CSc1ncn[nH]1)Nc1nc(-c2cccc([N+](=O)[O-])c2)cs1`, the Potency was 17.8 µM (active).

These data come from PubChem BioAssay AID1030 (National Center for Advancing Translational Sciences (NCATS), 2008).
